The values below come from PubChem BioAssay (Tox21).

Values joined by “and” are separate entries in the source; they are usually repeats but may differ in a detail not shown here. Equal entries are not always repeated. Records with an inconclusive call do not appear. The source holds several records for some structures; these can differ, active in one and inactive in another. Unmarked numbers belong to inactive results. Active and inactive are the calls of the source. Calls come from the whole dose curve; as a rule, active = well fitted curve in the direction sought with a large enough effect in the repeat runs; inconclusive = weak or mixed curves; inactive = no such curve, though single readings can be large; an effect the other way counts as inactive or inconclusive.
% is set by controls: 0 for no effect and ±100 for the full control effect; potency is the fitted concentration of half-maximal effect.

Chain of Aryl hydrocarbon receptor (Homo sapiens) (P35869 whole entry, looked up): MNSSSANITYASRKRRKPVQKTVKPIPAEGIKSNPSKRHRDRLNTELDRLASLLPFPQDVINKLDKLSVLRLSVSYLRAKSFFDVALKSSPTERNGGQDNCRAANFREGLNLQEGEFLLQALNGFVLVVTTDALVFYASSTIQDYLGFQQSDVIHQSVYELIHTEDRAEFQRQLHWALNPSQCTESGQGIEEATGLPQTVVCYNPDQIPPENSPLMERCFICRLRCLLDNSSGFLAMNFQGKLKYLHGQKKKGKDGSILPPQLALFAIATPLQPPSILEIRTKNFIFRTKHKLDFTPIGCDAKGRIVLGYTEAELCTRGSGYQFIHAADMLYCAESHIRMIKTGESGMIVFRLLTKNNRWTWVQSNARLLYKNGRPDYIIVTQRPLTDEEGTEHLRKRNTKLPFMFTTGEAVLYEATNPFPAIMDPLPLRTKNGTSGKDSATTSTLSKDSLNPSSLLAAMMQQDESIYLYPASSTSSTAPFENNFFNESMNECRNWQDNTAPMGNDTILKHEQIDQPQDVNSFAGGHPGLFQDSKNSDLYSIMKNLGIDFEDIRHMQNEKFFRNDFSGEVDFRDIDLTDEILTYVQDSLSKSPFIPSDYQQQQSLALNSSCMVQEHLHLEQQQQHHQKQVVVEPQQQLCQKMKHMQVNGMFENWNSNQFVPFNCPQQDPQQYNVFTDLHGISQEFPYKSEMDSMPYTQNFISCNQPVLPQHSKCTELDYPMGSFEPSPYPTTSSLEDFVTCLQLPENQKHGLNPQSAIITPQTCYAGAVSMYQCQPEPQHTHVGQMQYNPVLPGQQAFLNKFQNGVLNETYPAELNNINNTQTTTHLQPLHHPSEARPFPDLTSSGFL

The first assay has as its target Aryl hydrocarbon receptor (Homo sapiens) (UniProt P35869). Briefly: qHTS assay to identify small molecule that activate the aryl hydrocarbon receptor (AhR) signaling pathway (AID 743085).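 For activation: HG2L7.5c1 human HepG2 liver cells with stably integrated DRE-driven firefly reporter.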 Note: nearly all actives have a fitted effect of over 15% in size. Particulars: HepG2 AhR-luc (HG2L7.5c1), luciferase, 24 h; series mostly up to 70.3 µM; activation: at the top concentration. In a few lines: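 HepG2 cells stably carrying a 20-DRE firefly luciferase reporter (HG2L7.5c1) treated with compound for 24 hr at 37C. Luciferase read by ONE-Glo luminescence, with CellTiter-Fluor viability read first.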
As to `C=CCCC`, the “activation” value is -0.219% [at 95 µM].
For the molecule `CC(C)CC(C)(C)C`, the “activation” value was 7.29% [at 95 µM].
Take `O=C1OC(=O)C2CC=CCC12` (stereo not given): the “activation” value is 1.13% [at 95 µM].
Same read-out and setting: for `SCCOCCOCCS` the value was 4.88%.
Same read-out and setting: for `CC(C)(C)c1ccc(CCC=O)cc1` the value was -0.849%; for `Cc1nc2sccn2c(=O)c1CCN1CCC(=C(c2ccc(F)cc2)c2ccc(F)cc2)CC1`, -0.202%; for `O=C(O)c1ccccc1-n1cc(C(=O)O)c(=O)c2cc(Nc3c(F)cc(F)cc3Cl)c(Cl)cc21`, -0.361%.
Still for that read-out and setting: for `O=C(O)COCC(=O)O` the value was 1.23% [at 95 µM]; for `NC(=O)c1ccccc1`, -1.1% [at 95 µM].
On to `Cc1ccc(NC(=O)c2ccc(CN3CCN(C)CC3)cc2)cc1Nc1nccc(-c2cccnc2)n1`, for which the Potency is 21.1 µM (active).
As for `CCN(CCCCOC(=O)c1ccc(OC)c(OC)c1)C(C)Cc1ccc(OC)cc1` (stereo not given), the “activation” value was -0.206% [at 32.5 µM].
On the same count and under the same terms, for `CCCN(C1CCN(C(=O)C2CCNCC2)CC1)[C@@H]1CCc2ccc(OC)cc2C1` the value was -0.26%.

Test system in a further assay: not listed separately
Briefly: qHTS assay to identify small molecule that activate the aryl hydrocarbon receptor (AhR) signaling pathway - cell viability counter screen (AID 743086). Note: nearly all actives have a fitted effect of over 45% in size. The conditions noted are these: HepG2-AhR-luc viability, CellTiter-Fluor, 24 h; series mostly up to 70.3 µM; viability change, negative = cytotoxic: at the top concentration. In a few lines:
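HepG2-AhR-luc (HG2L7.5c1) cells, 4000/well, were preincubated 5 h at 37C, exposed to compound in qHTS format for 24 hr at 37C, then given CellTiter-Fluor for 30 min; viability was read as fluorescence in the reporter wells.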
With `C=CC(C)(O)CC/C=C(/C)CCC=C(C)C` (stereo not given), the “viability change, negative = cytotoxic” value is 3.11%.
The same measure, in the same setting: for `CC/C=C/CCO` the value was 4.15% [at 95 µM]; for `C[C@@H](O)[C@H]1C(=O)N2C(C(=O)O)=C(S[C@@H]3CN[C@H](CNS(N)(=O)=O)C3)[C@H](C)[C@H]12`, -9.21%.
Same read-out and setting: in the case of `O=C(NC1CCN(CCc2c[nH]c3ccccc23)CC1)c1ccccc1` it was -17.3%; in that of `Cc1c(-c2cccnc2)c2ccccc2n1CCCCC(=O)O`, 8.85%.
Take `COc1ccc(C(=O)c2ccc(C)cc2)c(O)c1`: the Potency result was “inactive”.
For `O=C(O)c1cc(C(=O)O)c(C(=O)O)cc1C(=O)O`, the “viability change, negative = cytotoxic” value was -3.11%.
On to `OCCc1ccncc1`, for which the “viability change, negative = cytotoxic” value was 5.31%.
Turning to `CC(C)(C(=O)O)c1ccc(C(O)CCCN2CCC(C(O)(c3ccccc3)c3ccccc3)CC2)cc1` (stereo not given), the “viability change, negative = cytotoxic” value was -0.322%.
Regarding `C1CCN(CN2CCCCC2)CC1`, the “viability change, negative = cytotoxic” value was -1.09%.
On the same count and under the same terms, in the case of `O=C1c2ccccc2C(=O)c2c1ccc(O)c2O` it was 7.72%.
For the molecule `CC1=CC(=C(c2ccc(N)cc2)c2ccc(N)cc2)C=CC1=N`, the Potency was 18.8 µM (active) and the viability change, negative = cytotoxic was -14.7% [at 8.47 µM].
On to `O=[N+]([O-])c1ccc(Cl)cc1Cl`, for which the “viability change, negative = cytotoxic” value was 0.581%.
Same read-out and setting: for `CCCCCCCCCCCCSC#N` the value was -0.749%.
Consider `COc1cc(CNC(=O)CCCC/C=C/C(C)C)ccc1O`, for which the Potency entry is “inactive”.
Take `C/C=C1\[C@H]2C=C(C)C[C@]1(N)c1ccc(=O)[nH]c1C2`: the “viability change, negative = cytotoxic” value is 10.2%.
`Cc1cc(SC2=C(O)C[C@@](CCc3ccc(N)cc3)(C(C)C)OC2=O)c(C(C)(C)C)cc1CO`: the “viability change, negative = cytotoxic” value was -2.5%.
Still for that read-out and setting: for `O=C(OC1C[C@H]2CC[C@@H](C1)[N+]21CCCC1)C(O)(c1ccccc1)c1ccccc1` (stereo not given in full) the value was 4.63%.
Consider `CC(C)C[C@H](NC(=O)[C@H](Cc1ccccc1)NC(=O)c1cnccn1)B(O)O`, for which the Potency was 376 nM (active) and 335 nM (active).
`CCOCCn1c(N2CCCN(C)CC2)nc2ccccc21`: the “viability change, negative = cytotoxic” value was -0.231%.
Same read-out and setting: in the case of `CC/C=C\CCO` it was 2.67%; in that of `CC(=O)c1ccc(Cl)c(Cl)c1Cl`, -2.17%.
Consider `C[C@H](CN1CCCC1)C(=O)c1ccc(C(F)(F)F)cc1`, for which the “viability change, negative = cytotoxic” value was -5.11%.
As for `C=CCCC`, the “viability change, negative = cytotoxic” value is -22.6% [at 95 µM].
The same measure, in the same setting: for `CC(=O)Nc1ccccc1O` the value was -4.83%.
Regarding `O=C(O)CNc1ccccc1`, the “viability change, negative = cytotoxic” value is 0.647%.
Still for that read-out and setting: in the case of `CC(C)CC(C)(C)C` it was -9.26% [at 95 µM].
With `O=C1OC(=O)C2CC=CCC12` (stereo not given), the “viability change, negative = cytotoxic” value was -5.09% [at 95 µM].
Take `SCCOCCOCCS`: the “viability change, negative = cytotoxic” value is -6.59%.
Still for that read-out and setting: in the case of `S=c1[nH][nH]c(=S)s1` it was 23.9%; in that of `CC(C)(C)c1ccc(CCC=O)cc1`, -0.975%.
The same measure, in the same setting: for `O=C(O)c1ccccc1-n1cc(C(=O)O)c(=O)c2cc(Nc3c(F)cc(F)cc3Cl)c(Cl)cc21` the value was 9.47%.
The same measure, in the same setting: in the case of `O=C(O)COCC(=O)O` it was 15.9% [at 95 µM].
For `NC(=O)c1ccccc1`, the “viability change, negative = cytotoxic” value is -0.841% [at 95 µM].
Take `CCC(C)C1N=C(C)C(C)S1` (stereo not given): the “viability change, negative = cytotoxic” value is -23.4%.
Still for that read-out and setting: for `CCN(CCCCOC(=O)c1ccc(OC)c(OC)c1)C(C)Cc1ccc(OC)cc1` (stereo not given) the value was 1.28% [at 32.5 µM]; for `CCCN(C1CCN(C(=O)C2CCNCC2)CC1)[C@@H]1CCc2ccc(OC)cc2C1`, -19.5%.
